Imprint erasure: inducers of genomic imprint erasure in mouse ES cells | mouse ES Peg3-LacZ reporter, beta-gal luminescence, 40 h | Potency, µM (series often up to 60.7 µM), usual class: activators | 110,000 compounds, 0.02% hits
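Readout: BetaGlo luminescence (5 min, room temp) for LacZ from the normally silent maternal Peg3 allele in female Peg3LacZ-Neo ES cells. Cells 300/well, 40 h, 37C, 5% CO2. Data normalized per plate to negative controls.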
p53ts 32C tox: cytotoxicity in p53ts cells at permissive temperature. H1299-p53A138V at 32C, ATP luminescence viability, 24 h. Potency, µM (doses to about 46.1 µM), actives largely listed as cytotoxic. 130,000 compounds, 0.93% hits; also: nearly all actives have a fitted effect of over 55% in size
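ATP-content luminescence (ATPlite) read-out after 24 h compound exposure at 32C in H1299-p53A138V cells (600/well). Tested up to 46 uM. Normalized to DMSO (0%) and 100 uM tamoxifen (100% killing); Hill-fit AC50.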
p53ts 39C tox: kills p53ts cells at the nonpermissive temperature; 130,000 compounds, 1.5% hits; AID 902; H1299-p53A138V viability at 39C, ATP luminescence, 24 h; Potency, µM (top dose mostly 46.1 µM), usual class: cytotoxic; also: nearly all actives have a fitted effect of over 55% in size
Each line names hits and unclear results; the compound was inactive in the other large screens. An excerpt weighted towards active compounds, which were near 1.8% of everything screened. Calls follow the shape of the dose curve; as a rule, active = well fitted curve in the direction sought with a large enough effect; inconclusive = small, poorly fitted or top-dose-only effect, or another doubt; inactive = no such curve, though single readings can be large; an effect the other way counts as inactive or inconclusive.

COc1ccc(CC(=O)c2ccccc2C(=O)O)cc1	p53ts 32C tox inconclusive, p53ts 39C tox 10µM
c1ccc(-n2ncc3c(NC4CCCC4)ncnc32)cc1	p53ts 32C tox 13µM, p53ts 39C tox 10µM
COc1ccc(OCC(=O)Nc2ccc(Cl)c(-c3nc4ncccc4o3)c2)cc1	none
CC(=O)N1CCC2(CCCN(C(c3ccccc3)c3ccccc3)C2)CC1	none (no result: Imprint erasure)
Cc1noc(-c2ccc(-c3noc(-c4ccccc4)n3)cc2)n1	none
COc1cc2nc(Nc3cccc(F)c3)nc(N)c2cc1OC	p53ts 39C tox inconclusive
CCOc1ccc(N(CC)C(=O)c2cc3c(s2)-c2ccc(Cl)cc2SC3)cc1	p53ts 39C tox 20µM
CC(C)c1ccc(Nc2c(-c3ccccc3O)nc3cnccn23)cc1	p53ts 32C tox inconclusive, p53ts 39C tox 5.01µM
CCCN(C(=O)c1cc2c(s1)-c1ccccc1OC2)c1ccccc1F	none
CCn1c(CN2CCC(C)CC2)nc2cc(NC(=O)c3cccc([N+](=O)[O-])c3)ccc21	none
Cc1cc2c(nc1C)CCCN2C[C@@H](O)CN1CCN(C)CC1	none (no result: Imprint erasure)
COc1ccc(C(=O)Oc2cc(OC)cc(OC)c2C(C)=O)cc1	none (no result: Imprint erasure)
Cc1ccc(NC(=O)Cn2c(=O)n(Cc3nc(C)no3)c(=O)c3cc4c(cc32)OCO4)c(C)c1	none
COc1ccccc1CCNC(=O)Cc1c(C)c2c(O)cc(C)cc2oc1=O	none
CCOc1ccccc1C(=O)Nc1cc(-c2nc3cccnc3s2)ccc1C	p53ts 32C tox inconclusive
COc1cc(NC(=O)CCS(=O)(=O)c2nc(-c3cccs3)cc(C(F)(F)F)n2)cc(OC)c1OC	p53ts 39C tox 13µM
O=C(O)c1ccc(CO)o1	none
CCc1cc2c(cc3c(=O)n(CCCC(=O)NCc4ccccc4Cl)nc(CC)n32)s1	p53ts 39C tox inconclusive
O=C(NC1CC1)c1ccc(-c2nc3ccccc3s2)s1	p53ts 32C tox 0.5µM, p53ts 39C tox 0.4µM
Cc1ccc(C(C)C)c(OCC(=O)Nc2cccc(-c3nc4ncccc4o3)c2)c1	p53ts 32C tox inconclusive, p53ts 39C tox 16µM
O=C(Nc1ccc(C(=O)N2CCOCC2)cc1)c1cccs1	none (no result: Imprint erasure)
O=C(Cn1c(=O)n(-c2ccccc2)c(=O)c2ccc(C(=O)NCc3ccc4c(c3)OCO4)cc21)Nc1ccc(F)cc1	none
COc1cc2c(cc1OC)-c1c(oc3cc(O)cc(O)c3c1=O)CO2	none
CC1Cc2cc(S(=O)(=O)NCc3ccc(Cl)cc3)ccc2N1C(=O)C1CCC1 (stereo not drawn)	none (no result: Imprint erasure, p53ts 39C tox)
Cc1ccn2c(Nc3ccc(C(C)C)cc3)c(-c3cccnc3)nc2c1	p53ts 39C tox 25.1µM
COc1ccc(-c2c(O)c3c(OC)c4c(cc3oc2=O)OC(C)(C)C=C4)cc1	p53ts 32C tox 7.9µM, p53ts 39C tox 6.3µM
O=C(Oc1ccc(Cl)cc1)c1cc(-c2ccc3c(c2)OCCO3)on1	p53ts 39C tox inconclusive
CC(C)CO/N=C1/C[C@@H](O)[C@@H](O)[C@@H]2[C@@H]3C(=O)N([C@@H](C)c4ccccc4)C(=O)[C@H]3CC[C@@H]12	none (no result: Imprint erasure)
CCn1c(SCC(=O)Nc2cc(C)on2)nc2c(c1=O)SC(C)C2 (stereo not drawn)	none
Cc1nn(C(=O)c2cccs2)c(N)c1-c1ccccc1	p53ts 32C tox 12.6µM, p53ts 39C tox inconclusive
O=C(O)c1cc(-c2ccc3c(c2)OCO3)nc2ccccc12	p53ts 32C tox inconclusive, p53ts 39C tox inconclusive
COc1ccc(Cl)cc1NC(=O)CSc1cn(CC(=O)N2CCCCCC2)c2ccccc12	none
COc1ccc(OC)c(NC2=NC3(CCCC3)N=C(N)N2)c1	none
COc1ccccc1Nc1nn2c(=O)c3ccc(C(=O)NCCC4=CCCCC4)cc3nc2s1	p53ts 32C tox 5µM, p53ts 39C tox 3.2µM
CC(C)=CCNc1ncnc2nc[nH]c12	none
COc1ccccc1Cn1cc(C(=O)c2ccc(Cl)cc2)c(=O)c2ccccc21	p53ts 32C tox inconclusive, p53ts 39C tox 12.6µM
COc1ccc(C2c3c(-c4ccccc4O)n[nH]c3C(=O)N2Cc2ccco2)cc1 (stereo not drawn)	p53ts 39C tox inconclusive
CCOC(=O)c1cnc2ccc(C)cc2c1Nc1ccc(N(CC)CC)cc1	p53ts 39C tox 13µM
CCc1nnc(NC(=O)CSc2nnc(CNc3ccc(Cl)cc3)o2)s1	none
Cc1ccc2nc(-c3cccnc3)c(Nc3ccc(C(C)C)cc3)n2c1	none
Cc1cc(NC(=O)CCCS(=O)(=O)c2nc(-c3cccs3)cc(C(F)(F)F)n2)no1	p53ts 32C tox inconclusive, p53ts 39C tox inconclusive
CN(C)c1ccc2nc3ccc(=[N+](C)C)cc-3sc2c1	p53ts 39C tox 3.16µM
Cc1ccc(Nc2c(-c3ccc(N4CCOCC4)cc3)nc3ncccn23)cc1	Imprint erasure inconclusive
Cc1cc(N2CCN(C)CC2)nc2ccc(NC(=O)Nc3ccccc3Cl)cc12	p53ts 32C tox 10µM, p53ts 39C tox 12.6µM
COc1ccccc1NC(=O)C1=C(C)Nc2nc(SCc3ccccc3F)nn2C1c1cccnc1 (stereo not drawn)	none
Cc1ccc(Nc2ncnc3c2cnn3-c2ccc(C)cc2)cc1	none
COc1cccc(-c2cc(C(=O)N3CCN(c4ccc(F)cc4)CC3)no2)c1	none
COc1ccc(Cn2nnc3c(=O)[nH]c(C4CCCN(C(=O)c5ccccc5)C4)nc32)cc1 (stereo not drawn)	p53ts 39C tox inconclusive
CN(C)c1cccc(C(=O)Nc2ccc(-c3nc4ccccc4s3)cc2)c1	p53ts 32C tox inconclusive, p53ts 39C tox inconclusive
COC(=O)C/C=C\[C@@H](C)[C@@H](/C=N\O[C@@H](C)c1cc(-c2c(C)cc(C)cc2C)no1)OC	none (no result: Imprint erasure)
Cc1cc(C)c(-c2n[nH]c3c2C(c2ccccc2F)N(Cc2ccco2)C3=O)c(O)c1 (stereo not drawn)	p53ts 39C tox 15.8µM
COc1ccc(CNc2ncnc3c2cnn3-c2ccc(Cl)cc2)cc1	none
C[C@@H]1/C=C\CC(=O)OC[C@H](C)C(=O)N2CCC[C@@H]2C(=O)OC1	none (no result: Imprint erasure)
CCc1ccc(C(=O)CC2(O)C(=O)N(Cc3ccc(C)cc3)c3ccccc32)cc1 (stereo not drawn)	p53ts 39C tox inconclusive
CC(=O)c1c(C)nn(C(=O)c2cccs2)c1C	none
O=C(c1ccc(Br)o1)N1CCN(c2ccc3nnc(-c4ccccc4)n3n2)CC1	p53ts 32C tox 12.6µM
CCOC(=O)c1ccc2ncc(C(=O)OCC)c(NCCN(C)C)c2c1	none
CSCc1nnc(NC(=O)c2ccc(S(=O)(=O)N(CC(C)C)CC(C)C)cc2)o1	p53ts 39C tox 13µM
COc1ccc2c(c1OC)C(=O)N1c3ccccc3COC21 (stereo not drawn)	p53ts 32C tox 12.6µM, p53ts 39C tox 15.8µM
COc1ccccc1Nc1nn2c(=O)c3ccc(C(=O)NCCc4ccccc4)cc3nc2s1	p53ts 32C tox 3.2µM, p53ts 39C tox 3.2µM
O=C(NC1CCCCC1)c1ccc(Cc2nc3ccccc3[nH]2)cc1	none (no result: Imprint erasure)
Cn1c(=O)c(-c2ccccc2)nc2cnc(N3CCOCC3)nc21	none
O=C(CN1C(=O)C(c2ccc(F)cc2)=NC12CCCCCC2)Nc1ccccc1Cl	p53ts 39C tox inconclusive
c1ccc2c(c1)Cc1cc3cc4c(cc3nc1-2)OCO4	p53ts 32C tox 1µM, p53ts 39C tox 1.3µM
Oc1ccc2[nH]cnc2c1CN1CCCCC1	none
CCCCN(CC)CCNC(=O)c1cc2c(-c3ccc(Cl)cc3)nn(C)c2s1	p53ts 39C tox 16µM
COc1ccc(C2c3c(-c4c(C)cc(C)cc4O)n[nH]c3C(=O)N2Cc2ccco2)cc1 (stereo not drawn)	p53ts 32C tox inconclusive, p53ts 39C tox inconclusive
